Drawing on the supplement of paper PMC3484114, this text covers cell growth for 39 compounds.

Structures are written as SMILES. ± gives the standard deviation.

In this test the test system is OVCAR-3-derived ovarian cancer stem-like cells (spheroids). Put plainly: cell growth relative to untreated control; higher = more growth (less inhibition). The conditions noted are these: 2.29 µM; 96 h. The method in brief: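 Viability of stem-like cells from OVCAR-3 spheroids was assessed with TOX8 resazurin fluorescence at ex 560/em 590 nm. The cells had been trypsin-dissociated, seeded at 50,000 cells/mL in stem cell medium in ultra-low attachment 96-well plates and preincubated 24 h, then treated with compounds at 2.29 uM for 96 h at 37°C, 5% CO2, in 4 replicate wells, with fluorescence read after 4 h. Results were converted to percent growth against untreated wells after blank subtraction and Grubbs outlier removal.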

`COc1cccc(/C=N\NC(=O)C(C)SC(C)C(=O)N/N=C/c2cccc(OC)c2)c1` (centres undefined) showed a cell growth of 100 ± 33%.
In the case of `O=[N+]([O-])c1cccc2nc3ccccc3c(NCCCNc3c4ccccc4nc4cccc([N+](=O)[O-])c34)c12`, the cell growth amounted to 10.8 ± 2.9%.
Then `Nc1ccc(N)c2c1C(=O)c1ccccc1C2=O`, with 97.9 ± 12%; and `CCCCCCCCCCCCC(O)C(=O)O` (centres undefined), with 115 ± 19%.
`Cc1cc(O)c(/C=N/C(N)=S)c(=O)o1` returned a cell growth of 92.5 ± 14%.
`Nc1nc2n[nH]nc2c(=O)[nH]1` gave a cell growth of 91.6 ± 14%.
Then `COc1cc2cc(c1Cl)N(C)C(=O)C[C@H](OC(=O)[C@H](C)N(C)C(C)=O)[C@]1(C)O[C@H]1[C@H](C)[C@@H]1C[C@@](O)(NC(=O)O1)[C@H](OC)/C=C/C=C(\C)C2`, with 22.5 ± 4.8%; and `Cc1nn(-c2ccccc2)c2c1CC(=O)Nc1ccccc1-2`, with 114 ± 32%.
`CC(C)CCCC(=O)CCCCCCC(=O)CCN(O)C(=O)C(N)CO` (centres undefined) gave a cell growth of 136 ± 15%.
The same measure for `Cc1cccc(C)c1NC(=O)C(=O)C(c1ccccc1Cl)S(=O)(=O)Cc1ccccc1Cl` (centres undefined): 85.2 ± 16%; for `Cn1ncc2cc3c(Nc4ccc(Cl)cc4)cccc3nc21`: 8 ± 4.9%; for `Cc1ccc(Nc2nc(C)c(C(/C=C/c3ccc(/C=C/C(=N\NC(=O)C[n+]4ccccc4)c4sc(Nc5ccc(C)cc5[N+](=O)[O-])nc4C)cc3)=N/NC(=O)C[n+]3ccccc3)s2)c([N+](=O)[O-])c1`: 110 ± 11%.
Take `C[CH2][Ge]([CH2]C)([CH2]C)[O]C(=O)CCC(=O)[O][Ge]([CH2]C)([CH2]C)[CH2]C`: the cell growth is 110 ± 7.5%.
The same measure for `NC(=O)N/N=C1\CC2C3CC4C2C4C13` (centres undefined): 106 ± 20%.
The same measure for `N#CC(=S)Nc1ccc(Cl)c(Cl)c1`: 90.6 ± 12%; for `CN(CCc1ccccn1)c1ccc2c(c1)C(=O)c1ccccc1-2`: 103 ± 32%; for `CC1=CC(C)(C)N=C2SC(c3ccc(N)cc3)=NN12`: 112 ± 28%.
Consider `COc1cccc2c1C(=O)c1c(O)c3c(c(O)c1C2=O)C[C@@](O)(C(C)=O)C[C@@H]3O[C@@H]1C[C@@H](N(C)C)[C@@H](O)[C@@H](C)O1`, for which the cell growth stood at 26.5 ± 25%.
Then `CCCCCCCCCCCCCCCCOP(=O)([O-])OCC[N+](C)(C)C`, with 85.9 ± 16%.
On to `COC(=O)c1ccccc1OCc1cc(=O)oc2ccc(C)cc12`, for which the cell growth turned out to be 115 ± 20%.
As to `CCN(CC)Cc1cc(N=Nc2c(O)ccc3c(N=Nc4ccc(O)c(CN(CC)CC)c4)c(O)ccc23)ccc1O`, the cell growth worked out at 70.5 ± 21%.
In the case of `COC(=O)[C@@]12OC[C@]34[C@H]([C@@H](O)[C@@H]1O)[C@@]1(C)CC(=O)C(O)=C(C)[C@@H]1C[C@H]3OC(=O)[C@H](OC(=O)C=C(C)C)[C@@H]24`, the cell growth came out at 18.5 ± 3.1%.
The same measure for `CC(=O)Nc1ccc(-c2nc3ccccc3s2)cc1`: 171 ± 32%.
Take `CCN(CC)CCNC(=O)c1nn(-c2ccc(Cl)cc2)c2c1CCc1cc(OC)ccc1-2`: the cell growth was determined as 79.1 ± 11%.
Regarding `COc1ccc(C(=O)/C(Br)=C\C(=O)O)cc1`, the cell growth was 75.5 ± 16%.
Then `Nc1nc(N)c2cc(Sc3cccc(C(F)(F)F)c3)ccc2n1`, with 94.4 ± 24%; and `Nc1nc(=S)c2ncn([C@@H]3C[C@H](O)[C@@H](CO)O3)c2[nH]1`, with 110 ± 13%; and `CN1CCC23c4ccccc4NC1C21CCN(C)C3Nc2ccccc21`, with 118 ± 10%.
The same measure for `CC1(C)CC(Nc2ccc(Nc3ccccc3)cc2)CC(C)(C)N1`: 72.4 ± 10%; for `N[C@@H](CSC(c1ccccc1)(c1ccccc1)c1ccccc1)C(=O)O`: 34.8 ± 6.7%.
Then `COc1ccc(S(=O)(=O)N/N=C/C(=O)O)cc1`, with 117 ± 15%; and `Nc1cc2[nH]cnc2c(=O)[nH]1`, with 77.1 ± 7.5%; and `COc1ccc(/C=C2\N=C(c3ccccc3)OC2=O)c(OCc2ccccc2)c1`, with 69.7 ± 24%.
For the compound `CCN(CC)CCNc1ccc(C)c2sc3ccccc3c(=O)c12`, the cell growth was 77.7 ± 26%.
Compound `[Cl][Pt+2][Cl].[NH-]C1CCCCC1[NH-]` (centres undefined) had a cell growth of 98.5 ± 28%.
In turn, `CC(=O)N=C1N(/C=C2\C(=O)Oc3ccccc3C2=O)C(=O)/C(=C/c2ccccc2Cl)N1C` displayed a cell growth of 122 ± 43%.
The same measure for `CC1=C\C(O)CC(=O)Cc2nc(co2)C(=O)N2CCC=C2C(=O)OC(C(C)C)C(C)/C=C/C(=O)NC/C=C\1.CCC1NC(=O)C(NC(=O)c2ncccc2O)C(C)OC(=O)C(c2ccccc2)NC(=O)C2CC(=O)CCN2C(=O)C(Cc2ccc(N(C)C)cc2)N(C)C(=O)C2CCCN2C1=O` (centres undefined): 80.8 ± 20%; for `C(=N\NC1=NCCN1)/c1c2ccccc2c(/C=N/NC2=NCCN2)c2ccccc12`: 21.4 ± 5.8%; for `O=C(O)c1ccc(Nc2c3ccccc3nc3ccccc23)cc1`: 98 ± 12%.
